Hits are enriched below; roughly 6.9% of the tested compounds scored in any of these assays.
VDR inh: blocks the human vitamin D receptor | P11473 | VDR-SRC2-3 peptide fluorescence polarization, 2 h | Potency, µM, for the others: max response, negative = inhibition, hits mostly inhibitors | 400,000 compounds, 0.93% hits | AID 504847; further: on the % scale 0 is the no-effect control and ±100 the full control effect
Target sequence (P11473 whole entry, looked up): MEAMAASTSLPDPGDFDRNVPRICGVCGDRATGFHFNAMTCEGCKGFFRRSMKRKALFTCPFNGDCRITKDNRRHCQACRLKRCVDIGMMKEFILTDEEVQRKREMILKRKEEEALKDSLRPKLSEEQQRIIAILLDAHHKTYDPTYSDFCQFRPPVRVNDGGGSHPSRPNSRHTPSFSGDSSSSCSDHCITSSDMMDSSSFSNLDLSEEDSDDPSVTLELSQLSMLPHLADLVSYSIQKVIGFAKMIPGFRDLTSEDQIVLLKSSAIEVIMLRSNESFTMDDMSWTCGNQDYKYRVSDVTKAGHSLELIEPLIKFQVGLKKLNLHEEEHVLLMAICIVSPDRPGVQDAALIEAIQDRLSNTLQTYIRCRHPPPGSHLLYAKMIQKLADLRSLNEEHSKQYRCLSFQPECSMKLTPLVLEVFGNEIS
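Inhibition of the VDR/SRC2-3 peptide interaction is quantified by fluorescence polarization. Compounds (23 nl, pintool) incubate with the reagents for 2 hours at ambient room temperature.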
PLK1 PBD block: blocks phosphopeptide binding to human PLK1 polo-box domain. 360,000 compounds, 2.8% hits. Potency, µM, inactives show max response, negative = inhibition, hits mostly inhibitors. Plk1 PBD binding of FITC phosphopeptide, fluorescence polarization. AID 720504; further: series mostly up to about 57 µM; on the % scale 0 is the no-effect control and ±100 the full control effect; nearly all actives have a fitted effect of over 65% in size
JMJD2A Tudor: blocks the human JMJD2A Tudor domain; O75164; AlphaScreen JMJD2A-Tudor / H3K4me3 peptide binding; Potency, µM (series often up to 114 µM), inactives show at the highest dose activity change, negative = inhibition, actives largely listed as inhibitors; 390,000 compounds, 4.4% hits; AID 504339; further: on the % scale 0 is the no-effect control and ±100 the full control effect; nearly all actives have a fitted effect of over 50% in size
L3MBTL1 block: blocks human L3MBTL1; 230,000 compounds, 0.66% hits; Q9Y468; AID 485360; Potency, µM (top dose mostly 57.1 µM), without a hit: top-dose activity, negative = inhibition, usual class: inhibitors; AlphaScreen L3MBTL1–H3K9me1 peptide binding; further: on the % scale 0 is the no-effect control and ±100 the full control effect; nearly all actives have a fitted effect of over 60% in size
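AlphaScreen assay: L3MBTL1 (50 nM final) was preincubated 30 min at room temperature with biotinylated H3(1-15)K9me1 peptide (75 nM final), then 30 min with library compounds; streptavidin donor and nickel chelate acceptor beads (10 ug/mL final) added, 30 min dark.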
BAZ2B block: inhibitors of human BAZ2B bromodomain; Q9UIF8; AlphaScreen BAZ2B-H3K14Ac peptide displacement; Potency, µM (titrated, usually from 114 µM), without a hit: top-dose activity change, negative = inhibition, usual class: inhibitors; 360,000 compounds, 4.4% hits; AID 504333; further: on the % scale 0 is the no-effect control and ±100 the full control effect; nearly all actives have a fitted effect of over 60% in size
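BAZ2B (50 nM) with biotin-H3(5-23)K14Ac peptide (50 nM) in PBS pH 7.4, 0.01% Tween-20, preformed 30 min, then compound 30 min at room temperature; top concentration 110uM. AlphaScreen streptavidin donor/nickel chelate acceptor beads (10 ug/mL final), 20 min dark, signal read.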
HP1b chromo inh: blocks HP1-beta chromodomain binding to methylated histone tails; 390,000 compounds, 0.56% hits; AID 540317; P83916; Potency, µM (titrated, usually from 114 µM), for inactives: at the top dose activity change, negative = inhibition, most hits filed as inhibitors; AlphaScreen HP1-beta / biotin-H3K9me3 peptide binding; further: nearly all actives have a fitted effect of over 70% in size
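AlphaScreen: HP1-beta (50 nM) preformed 30 min with biotin-H3(1-18)K9me3 peptide (50 nM) in PBS pH 7.4, 0.01% Tween-20. Compound added for 30 min at RT, then streptavidin donor/nickel chelate acceptor beads (10 ug/mL) for 30 min.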
* marks the source's active call; other numbers are inactive results; ? = inconclusive; . = no result given; ! = not active in a repeat; [ ] = remark or other dose. The call rests on the fitted dose curve; in most records, active means well fitted curve in the direction sought with a large enough effect; inconclusive means small, poorly fitted or top-dose-only effect, or another doubt; inactive means no such curve, though single readings can be large; an effect the other way counts as inactive or inconclusive. Potency means the concentration at half of the fitted maximal effect.

SMILES	VDR inh	PLK1 PBD block	JMJD2A Tudor	L3MBTL1 block	BAZ2B block	HP1b chromo inh
Oc1ccc(C[C@H]2NCCc3cc(O)c(O)cc32)cc1O	0%	-9%	40µM*	.	-19%	79µM*
Cc1cccc(N2C(=O)NC(=O)/C(=C\C=C\c3ccco3)C2=O)c1	?	?	?	?	?	-20%
C=CCNC(=S)Nc1ccc(OC(=O)Nc2ccc(Cl)c(Cl)c2)cc1	-3%	9.5µM*	-9%	.	4%	47%
Cc1ccc2c(c1)=C/C(=C\c1c(O)[nH]c(=S)[nH]c1=O)C(=O)N=2	.	.	.	-13%	?	.
Cn1c(O)c(C2=NNC(c3ccc(Cl)cc3)C2)c(=O)n(C)c1=O (configuration not stated)	36%	-1%	-3%	-16%	45µM*	30%
Cc1cccc(CN2CCN(C(=O)Cc3ccccc3)CC2)c1	-4%	-15%	6.3µM*	-3%	79µM*	?
O=C1NC(=O)N(c2ccccc2)C(=O)/C1=C/C=C/c1ccco1	20µM*	2.4µM*	-29%	.	-35%	-19%
Cc1ccccc1Nc1c(-c2ccc(Br)cc2O)nc2sccn12	1%	.	?	.	22µM*	2%
CNC(=O)Oc1cccc2ccccc12	14µM*!	-13%	-7%	-9%	-1%	28%
CCCC12CN3CCN(C1)CC(CCC)(C3)C2=O	-7%	0%	-9%	-2%	0%	8%
O=[N+]([O-])c1cc([As](=O)(O)O)ccc1O	-22%	-4%	89µM*	?	-4%	26%
CN1C(=O)C(c2ccc([N+](=O)[O-])cc2[N+](=O)[O-])C(=O)N(C)C1=O	-1%	-6%	?	.	50µM*	18%
CCOc1ccc(-c2nc3ccc(-c4nc5ccc(N6CCN(C)CC6)cc5[nH]4)cc3[nH]2)cc1	112%	.	.	.	.	.
Cc1cccc(C(=O)NC(Oc2ccccc2)C(Cl)(Cl)Cl)c1 (configuration not stated)	?	15µM*	40µM*	7%	10%	0%
CCOP(=O)(/C(C#N)=C(\C)O)c1ccccc1 (configuration not stated)	-14%	21µM*	?	11%	-16%	43%
CC(C)CN1CCC2(CC1)CCN(C(=O)Oc1ccccc1)CC2	2%	.	.	.	.	.
O=C(c1ccco1)N1CCC[C@@]2(CCN(Cc3ccncc3)C2)C1	-17%	.	.	.	.	.
COc1cc(OC)c(/C=C2/C(=O)Nc3ccccc32)c(OC)c1	35%	.	.	.	.	.
O=C1CC=C2C3CC4N(CCC45c4ccccc4N1C25)CC3=CCO (configuration not stated)	3%	2%	-8%	.	.	34%
C=CCN1C(=O)NC(=O)/C(=C/c2ccc(OC)c(CSc3ccccn3)c2)C1=O	71µM*	4.7µM*	79µM*	-9%	14%[57.1 µM]	55%
CCC(C)N1C(=O)/C(=C\c2cnc(N(C)C)nc2)C(=O)NC1=S (configuration not stated)	45µM*	6.7µM*	?	-5%[11.4 µM]	?	-1%
CN1C(=O)/C(=C\c2ccc(N3CCCCCC3)cc2)C(=O)NC1=S	?	2.1µM*	?	-15%	?	-3%
O=C(Cc1ccccc1)N1CCN(Cc2cccnc2)CC1	-1%	-6%	4.5µM*	.	32µM*	-45%
CC1=CC(=O)C2=C(C)C[C@@H](O)[C@@H]3[C@@H](OC(=O)[C@H]3C)[C@H]12	6%	.	.	.	.	.
CCc1ccc(N2C(=O)NC(=O)/C(=C\c3cccn3CCOc3ccc(C(C)C)cc3)C2=O)cc1	?	-7%	?	-4%	-18%	19%

Bioassay records deposited in PubChem BioAssay by National Center for Advancing Translational Sciences (NCATS).
